Assay results reported in PubChem BioAssay (NCATS).
Inconclusive results are not listed. Active and inactive are the calls of the source. Unless noted, the call rests on the fitted dose curve; in most records, active means well fitted curve in the direction sought with a large enough effect; inconclusive means small, poorly fitted or top-dose-only effect, or another doubt; inactive means no such curve, though single readings can be large; an effect the other way counts as inactive or inconclusive.

Experiments:
[1] = qHTS for differential inhibitors of proliferation of Plasmodium falciparum line Dd2 (AID 1882); details: Potency: Plasmodium falciparum Dd2 proliferation inhibition;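 further: series mostly up to about 29 µM; compound exposure of 72 h on infected erythrocytes; nearly all actives have a fitted effect of over 65% in size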
In short: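 RBC culture, 0.3% parasitemia / 2.5% Hct final; cpd added by pin tool in DMSO; 72 h, 37 C, 5% CO2; lysis buffer + SYBR Green I, o/n RT dark; FI 485/535; norm. to artemisinin 0.29 uM and DMSO.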

[2] = qHTS for differential inhibitors of proliferation of Plasmodium falciparum line W2 (AID 1883); details: Potency: Plasmodium falciparum W2 proliferation inhibition;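 further: parasites grown with compound for 72 h before lysis and staining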
[3] = qHTS for differential inhibitors of proliferation of Plasmodium falciparum line HB3 (AID 1886); details: Potency: Plasmodium falciparum HB3 proliferation inhibition;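 further: parasites grown with compound for 72 h before SYBR Green readout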
[4] = qHTS Assay for Modulators of Human Peripheral Myelin Protein 22 (PMP22) Expression/Activity (AID 1967; active means well fitted curve in the direction sought with a large enough effect in the signal ratio; the % refers to the signal ratio)
In short: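 Quantitative HTS in a mouse Schwann cell line expressing dual click beetle luciferases: Pmp22 promoter (green) and control EF-alpha promoter (red). After 24h treatment, corrected green/red signal ratio gave %Activity relative to untreated cells.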

[5] = molecular target: ATP-dependent DNA helicase Q1 (Homo sapiens) (UniProt P46063); assay: qHTS Validation Assay for Inhibitors of RecQ-Like Dna Helicase 1 (RECQ1) (AID 2353)
Sequence of ATP-dependent DNA helicase Q1 (Homo sapiens) (P46063 whole entry, looked up): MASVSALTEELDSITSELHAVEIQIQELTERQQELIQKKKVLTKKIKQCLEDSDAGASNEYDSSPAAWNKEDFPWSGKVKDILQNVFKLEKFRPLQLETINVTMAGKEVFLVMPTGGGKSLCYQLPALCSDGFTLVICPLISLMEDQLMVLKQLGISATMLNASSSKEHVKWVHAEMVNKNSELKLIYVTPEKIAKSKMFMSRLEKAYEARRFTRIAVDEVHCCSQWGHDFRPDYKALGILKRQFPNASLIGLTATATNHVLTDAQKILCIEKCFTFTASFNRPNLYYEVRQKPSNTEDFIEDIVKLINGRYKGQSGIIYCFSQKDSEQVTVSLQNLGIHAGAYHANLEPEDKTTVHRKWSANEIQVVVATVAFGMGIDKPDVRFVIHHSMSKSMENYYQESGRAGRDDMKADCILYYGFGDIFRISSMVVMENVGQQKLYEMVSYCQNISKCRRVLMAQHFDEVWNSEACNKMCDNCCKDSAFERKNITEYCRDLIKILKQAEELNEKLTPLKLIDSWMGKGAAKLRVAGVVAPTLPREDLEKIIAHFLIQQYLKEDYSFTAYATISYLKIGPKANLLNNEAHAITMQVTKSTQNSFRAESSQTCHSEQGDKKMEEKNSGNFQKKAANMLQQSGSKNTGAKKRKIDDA
In short: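 RECQ1T1 50 nM; forked duplex (20 bp + 30-nt ss tails) 200 nM, ATP 2 mM final; pH 8.0, 2 mM MgCl2, 2.5 ug/ml poly(dI-dC); 15 min compound preincubation; discontinuous kinetic read over 2 h at RT.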

[6] = molecular target: RecQ-like DNA helicase BLM (Homo sapiens) (UniProt P54132); assay: qHTS Validation Assay for Inhibitors of Bloom's syndrome helicase (BLM) (AID 2364)
Sequence of RecQ-like DNA helicase BLM (Homo sapiens) (P54132 whole entry, looked up): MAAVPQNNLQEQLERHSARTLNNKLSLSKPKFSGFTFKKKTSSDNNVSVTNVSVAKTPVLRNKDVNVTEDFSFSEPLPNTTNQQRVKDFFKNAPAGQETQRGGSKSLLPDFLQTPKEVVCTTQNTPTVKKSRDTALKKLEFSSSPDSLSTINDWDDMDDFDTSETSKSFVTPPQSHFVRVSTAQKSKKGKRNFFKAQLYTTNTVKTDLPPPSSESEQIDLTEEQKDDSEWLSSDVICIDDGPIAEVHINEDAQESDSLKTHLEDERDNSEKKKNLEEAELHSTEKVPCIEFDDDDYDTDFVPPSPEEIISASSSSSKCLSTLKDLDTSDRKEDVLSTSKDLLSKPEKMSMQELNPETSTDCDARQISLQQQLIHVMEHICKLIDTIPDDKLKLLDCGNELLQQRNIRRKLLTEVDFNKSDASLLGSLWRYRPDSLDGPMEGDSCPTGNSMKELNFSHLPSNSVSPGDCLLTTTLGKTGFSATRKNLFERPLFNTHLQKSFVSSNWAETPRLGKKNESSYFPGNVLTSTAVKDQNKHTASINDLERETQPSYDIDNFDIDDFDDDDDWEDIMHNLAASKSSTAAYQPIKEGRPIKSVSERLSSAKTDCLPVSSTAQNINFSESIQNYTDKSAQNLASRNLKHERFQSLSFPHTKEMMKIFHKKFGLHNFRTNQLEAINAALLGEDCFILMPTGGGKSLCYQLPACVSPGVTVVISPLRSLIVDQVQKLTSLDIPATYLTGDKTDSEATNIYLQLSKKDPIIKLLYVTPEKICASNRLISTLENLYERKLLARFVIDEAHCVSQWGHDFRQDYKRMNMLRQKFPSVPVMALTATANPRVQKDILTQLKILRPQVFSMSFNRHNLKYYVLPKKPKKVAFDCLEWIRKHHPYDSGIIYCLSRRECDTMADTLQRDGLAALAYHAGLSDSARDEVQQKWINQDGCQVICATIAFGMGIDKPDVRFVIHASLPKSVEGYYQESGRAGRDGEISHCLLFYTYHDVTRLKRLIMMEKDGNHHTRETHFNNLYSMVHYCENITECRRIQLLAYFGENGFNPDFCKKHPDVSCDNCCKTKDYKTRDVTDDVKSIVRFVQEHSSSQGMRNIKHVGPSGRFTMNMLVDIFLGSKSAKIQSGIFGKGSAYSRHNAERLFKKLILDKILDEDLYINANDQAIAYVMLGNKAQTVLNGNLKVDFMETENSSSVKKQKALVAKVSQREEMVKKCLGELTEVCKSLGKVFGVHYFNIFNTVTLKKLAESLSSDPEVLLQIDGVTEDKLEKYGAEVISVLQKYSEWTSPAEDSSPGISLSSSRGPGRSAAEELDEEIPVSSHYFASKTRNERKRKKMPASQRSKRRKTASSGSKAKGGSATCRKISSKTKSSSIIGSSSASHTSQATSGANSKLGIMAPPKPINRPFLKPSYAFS
In short: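 Forked 20-bp duplex substrate (200 nM, TAMRA/BHQ-2) plus 2 mM ATP added after 15 min compound preincubation with 50 nM enzyme, pH 8.0, poly(dI-dC) 2.5 ug/ml. Strand separation followed by fluorescence (525/598 nm) over 2 h, normalized to enzyme-free and DMSO controls.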

[7] = Cytometric Cell-Based qHTS for Inhibitors of the mTORC1 Signaling Pathway in MEF (Tsc2-/-, p53-/-) Cells (AID 2660);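 further: Tsc2 and p53 null MEFs carrying empty vector with compound for 24 h; percent of cells above a phospho-rpS6 to PI ratio cutoff in each well; series mostly up to about 38 µM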
In short: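 Percent of cells positive for normalized phospho-S6 staining is reported, with the cutoff set from rapamycin (7.5 nM) versus DMSO wells. Tsc2-/-, p53-/- MEFs received compound for 24 hrs.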

[8] = High Content Imaging Cell-Based qHTS for Inhibitors of the mTORC1 Signaling Pathway in MEF (Tsc2-/-, p53-/-) Cells (AID 2666);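 further: percent of cells scored positive for phospho-rpS6 Ser235/236 immunostaining by imaging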; further: potency means the concentration at half of the fitted maximal effect
In short: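 Tsc2-/-, p53-/- MEFs (empty-vector stable) grown in DMEM + 10% FBS were exposed to compounds for 24 hrs at 37 degree Celsius, fixed, and stained with Alexa-488 anti-phospho-rpS6 Ser235/236 plus Hoechst. Imaging gave the percentage of positive cells per well.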

[9] = High Content Imaging Cell-Based qHTS for Inhibitors of the mTORC1 Signaling Pathway in MEF Cells (AID 2667);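 further: Tsc2-/- p53-/- MEFs stably re-expressing wild-type Tsc2 exposed 24 h; series mostly up to about 38 µM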
In short: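 Tsc2-/-, p53-/- MEFs stably re-expressing WT Tsc2, grown in DMEM + 10% FBS, were treated with compounds for 24 hrs at 37 degree Celsius, fixed, and stained with Alexa-488 phospho-rpS6 Ser235/236 antibody plus Hoechst; results given as % positive cells.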

[10] = Cytometry Cell-Based qHTS for Inhibitors of the mTORC1 Signaling Pathway in MEF cells (AID 2668); further: potency means the concentration at half of the fitted maximal effect
In short: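 Pathway inhibition in WT Tsc2-rescued Tsc2-/-, p53-/- MEFs is measured as the Alexa-488 phospho-rpS6 to propidium iodide intensity ratio after 24 hrs of compound at 37 degree Celsius. PI-stained cell number gives viability.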

[11] = Validation screen for small molecules that induce DNA re-replication in MCF 10A normal breast cells (AID 463097); further: nearly all actives have a fitted effect of over 60% in size
In short: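 DNA re-replication was detected as a rise in nuclei with elevated Hoechst fluorescence after a 48 hr compound exposure of MCF 10A cells at 37 C.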

[12] = molecular target: Ubiquitin carboxyl-terminal hydrolase 2 (Homo sapiens) (UniProt O75604); assay: qHTS Validation Assay for Inhibitors of Ubiquitin-specific Protease USP2a Using CHOP2 as the Reporter (AID 463106)
Sequence of Ubiquitin carboxyl-terminal hydrolase 2 (Homo sapiens) (O75604 whole entry, looked up): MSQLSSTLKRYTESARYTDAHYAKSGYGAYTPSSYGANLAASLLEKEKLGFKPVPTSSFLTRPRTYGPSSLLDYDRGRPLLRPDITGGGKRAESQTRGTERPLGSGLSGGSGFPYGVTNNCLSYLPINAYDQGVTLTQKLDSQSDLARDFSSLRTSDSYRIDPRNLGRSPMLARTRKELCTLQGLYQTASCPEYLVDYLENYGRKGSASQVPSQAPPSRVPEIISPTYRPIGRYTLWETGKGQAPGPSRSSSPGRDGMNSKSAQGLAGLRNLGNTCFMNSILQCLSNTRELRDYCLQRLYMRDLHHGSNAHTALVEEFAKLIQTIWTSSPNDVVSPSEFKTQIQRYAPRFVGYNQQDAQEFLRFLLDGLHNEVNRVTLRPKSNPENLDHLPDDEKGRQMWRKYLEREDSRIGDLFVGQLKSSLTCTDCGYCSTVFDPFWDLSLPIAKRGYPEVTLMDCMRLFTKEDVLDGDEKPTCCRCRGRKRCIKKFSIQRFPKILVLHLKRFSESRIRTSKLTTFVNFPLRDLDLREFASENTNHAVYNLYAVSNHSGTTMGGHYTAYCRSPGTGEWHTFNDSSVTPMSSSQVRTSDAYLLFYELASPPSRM
In short: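 Readout was coupled fluorescence (Ex 485/Em 531 nm), read 60 min after adding 25 nM final Ub-CHOP2 and 25 nM reporter substrate. Beforehand, 10 nM final USP2 core had 30 min at RT with compound in pH 8.0 buffer. Curves were fitted after normalization to NEM and flagged for artifacts using time-zero reads.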

[13] = molecular target: DNA polymerase III PolC-type (Bacillus subtilis (strain 168)) (UniProt P13267); assay: qHTS Validation Assay for the Inhibitors of DNA Replication in Gram-Positive Bacteria (AID 485295);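 further: reconstituted holoenzyme with PolC plus beta clamp SSB and primase; PicoGreen fluorescence of double-stranded DNA made on primed circular M13 template; series mostly up to about 57 µM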
Sequence of DNA polymerase III PolC-type (Bacillus subtilis (strain 168)) (P13267 whole entry, looked up): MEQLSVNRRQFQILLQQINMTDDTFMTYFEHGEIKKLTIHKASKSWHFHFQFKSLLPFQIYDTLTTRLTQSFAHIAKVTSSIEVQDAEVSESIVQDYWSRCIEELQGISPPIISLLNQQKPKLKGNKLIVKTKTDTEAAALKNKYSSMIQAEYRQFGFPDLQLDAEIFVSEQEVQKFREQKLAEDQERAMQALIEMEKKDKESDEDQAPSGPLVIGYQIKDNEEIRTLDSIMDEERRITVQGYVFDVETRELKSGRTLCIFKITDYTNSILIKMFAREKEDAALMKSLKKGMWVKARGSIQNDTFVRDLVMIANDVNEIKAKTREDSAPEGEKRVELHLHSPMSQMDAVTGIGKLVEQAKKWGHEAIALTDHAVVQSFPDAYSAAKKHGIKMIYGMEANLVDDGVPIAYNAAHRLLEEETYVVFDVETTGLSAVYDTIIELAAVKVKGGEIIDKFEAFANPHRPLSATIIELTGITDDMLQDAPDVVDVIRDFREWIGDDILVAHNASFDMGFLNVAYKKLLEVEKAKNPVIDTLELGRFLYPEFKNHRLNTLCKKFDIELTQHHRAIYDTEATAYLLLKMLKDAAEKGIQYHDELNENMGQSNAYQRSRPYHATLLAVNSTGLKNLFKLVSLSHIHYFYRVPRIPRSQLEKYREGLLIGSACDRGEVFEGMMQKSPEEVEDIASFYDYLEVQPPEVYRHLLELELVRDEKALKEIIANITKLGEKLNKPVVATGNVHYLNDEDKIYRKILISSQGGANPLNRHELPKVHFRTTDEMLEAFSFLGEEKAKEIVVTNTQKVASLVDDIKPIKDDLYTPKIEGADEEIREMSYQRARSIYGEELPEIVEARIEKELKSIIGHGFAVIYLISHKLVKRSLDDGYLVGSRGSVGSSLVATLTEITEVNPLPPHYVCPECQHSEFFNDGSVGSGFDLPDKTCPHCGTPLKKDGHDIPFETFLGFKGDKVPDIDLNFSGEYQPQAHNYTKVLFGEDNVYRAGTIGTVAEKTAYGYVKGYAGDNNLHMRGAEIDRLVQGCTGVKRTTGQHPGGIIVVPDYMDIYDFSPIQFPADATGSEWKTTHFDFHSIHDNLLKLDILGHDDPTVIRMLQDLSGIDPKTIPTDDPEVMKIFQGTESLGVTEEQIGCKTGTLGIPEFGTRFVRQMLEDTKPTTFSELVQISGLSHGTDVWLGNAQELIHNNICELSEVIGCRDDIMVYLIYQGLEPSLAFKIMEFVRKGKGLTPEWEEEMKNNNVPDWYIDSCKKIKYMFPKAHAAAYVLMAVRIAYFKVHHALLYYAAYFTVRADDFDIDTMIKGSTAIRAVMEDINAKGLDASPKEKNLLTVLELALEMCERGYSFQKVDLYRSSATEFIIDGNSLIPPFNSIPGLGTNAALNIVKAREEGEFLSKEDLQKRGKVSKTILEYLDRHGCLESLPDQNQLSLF
In short: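 Primed replication of single-stranded M13Gori by a four-protein B. subtilis holoenzyme is measured at room temperature. Double-stranded product is quantified by PicoGreen fluorescence after an EDTA stop; inhibition is scaled between DMSO and EDTA controls.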

[14] = molecular target: Tumor susceptibility gene 101 protein (Homo sapiens) (UniProt Q99816); assay: qHTS Validation Assay for Iinhibitors of HIV-1 Budding by Blocking the Interaction of PTAP/TSG101 (AID 485342; calls by dose curve)
Sequence of Tumor susceptibility gene 101 protein (Homo sapiens) (Q99816 whole entry, looked up, the tested form may be a part): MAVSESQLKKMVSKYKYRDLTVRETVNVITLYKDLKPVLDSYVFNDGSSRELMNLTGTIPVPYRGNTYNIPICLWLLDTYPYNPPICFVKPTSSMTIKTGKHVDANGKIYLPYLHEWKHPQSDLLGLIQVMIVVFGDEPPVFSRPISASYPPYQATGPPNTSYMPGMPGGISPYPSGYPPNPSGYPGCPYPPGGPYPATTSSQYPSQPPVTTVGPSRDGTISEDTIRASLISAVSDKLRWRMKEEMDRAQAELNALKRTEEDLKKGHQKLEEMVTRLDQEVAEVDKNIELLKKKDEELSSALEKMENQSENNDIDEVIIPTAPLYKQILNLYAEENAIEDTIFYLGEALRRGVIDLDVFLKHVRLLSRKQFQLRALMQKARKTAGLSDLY
In short: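 Fluorescence anisotropy measured PTAP-Tsg101 interaction. Final concentrations were 10 uM protein domain and 50 nM labeled peptide, equilibrated 20 min at room temperature.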

[15] = qHTS Validation Assay to Find Inhibitors of Chronic Active B-Cell Receptor Signaling (AID 485345; active means well fitted curve in the direction sought with a large enough effect in the main read-out, with a control signal flat, not every such curve was filed as active)
In short: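 Read-out: ratio of filter-corrected green (IkappaBalpha fusion) to red (native) luciferase signal in doxycycline-induced TMD8 cells after 4 h at 37C. Titration spanned 46 uM–3 nM; Data were normalised to basal cells and 10 uM MG-132 wells.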

[16] = molecular target: Beta-2 adrenergic receptor (Homo sapiens) (UniProt P07550); assay: qHTS validation assay of beta-arrestin-biased ligands of beta2-adrenergic receptor (AID 485366)
Sequence of Beta-2 adrenergic receptor (Homo sapiens) (P07550 whole entry, looked up): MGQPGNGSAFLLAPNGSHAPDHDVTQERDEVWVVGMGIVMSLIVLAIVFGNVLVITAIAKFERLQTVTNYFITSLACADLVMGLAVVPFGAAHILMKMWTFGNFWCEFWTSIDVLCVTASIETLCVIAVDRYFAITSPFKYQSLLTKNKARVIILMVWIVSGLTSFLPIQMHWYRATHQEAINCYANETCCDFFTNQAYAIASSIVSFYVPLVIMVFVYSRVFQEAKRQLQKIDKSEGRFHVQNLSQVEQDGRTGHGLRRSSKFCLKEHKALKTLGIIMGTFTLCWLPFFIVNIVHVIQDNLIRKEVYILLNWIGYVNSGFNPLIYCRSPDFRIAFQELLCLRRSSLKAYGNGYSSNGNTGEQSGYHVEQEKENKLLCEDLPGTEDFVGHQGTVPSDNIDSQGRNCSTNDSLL
In short: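 Screening used a titration range of up to 46 microM in a beta-arrestin recruitment Tango luciferase assay. Cells in 1% FBS medium were treated 18 hr at 37 degrees C, and luminescence was normalized to %Activity.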

[17] = Quantitative high throughput screen for delayed death inhibitors of the malarial parasite plastid, 96 hour incubation (AID 488745);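 further: luciferase-expressing P. falciparum in erythrocytes at 2% hematocrit and 0.1% parasitemia; series mostly up to about 29 µM; nearly all actives have a fitted effect of over 70% in size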
In short: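 Luciferase-expressing P. falciparum, infected RBCs 2% Hct/0.1% parasitemia (final); 96 h cpd exposure, 37 C, 5% CO2; RPMI 1640 + 0.5% Albumax, bicarbonate, gentamycin. Readout: luminescence loss = growth inhibition.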

[18] = Quantitative high throughput screen for delayed death inhibitors of the malarial parasite plastid, 48 hour incubation (AID 488752); further: nearly all actives have a fitted effect of over 65% in size
In short: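 Luciferase-expressing P. falciparum in RBCs, 2% Hct, 0.1% parasitemia final; RPMI 1640 + 0.5% Albumax; 48 h, 37 C, 5% CO2; luminescence readout, signal drop = growth inhibition.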

[19] = qHTS Assay for Identification of Small Molecule Inducers of Hypoxia Response (AID 2120; active means well fitted curve in the direction sought with a large enough effect in the signal ratio, with a control signal flat, not every such curve was filed as active; the % refers to the signal ratio)
In short: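 Read-out: CCF4 FRET emission ratio 460nm/530nm (excitation 405nm), converted to %Activity, with AC50 fitted across a compound titration. ME-180 cells carried an HRE-driven beta-lactamase reporter; compound exposure 17 h, 37 degrees C.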

[20] = molecular target: ATP-dependent 6-phosphofructokinase (Trypanosoma brucei brucei) (UniProt O15648); assay: qHTS Validation Assay to Find Inhibitors of T. brucei phosphofructokinase (AID 485368); further: potency means the concentration at half of the fitted maximal effect
In short: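 PFK-generated ADP was measured after 45 min at room temperature using ADP-Glo. The reaction contained 0.5 mM F6P and 0.1 mM ATP.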

Measured: Potency

O=C(O)C1CCCN(CCC=C(c2ccccc2)c2ccccc2)C1 (configuration not stated)
inactive: [1] | [2] | [3] | [4] | [5] | [6] | [7] | [8] | [9] | [10] | [11] | [12] | [13] | [14] | [15] | [16] | [17] | [18]

O=C(O)c1cc(=O)[nH]c(=O)[nH]1
inactive: [19]

Nc1nc(N)c2nc(CNc3ccc(C(=O)NC(CCC(=O)O)C(=O)O)cc3)cnc2n1 (configuration not stated)
inactive: [1] | [2] | [3] | [4] | [5] | [7] | [8] | [9] | [10] | [11] | [12] | [13] | [14] | [15] | [16] | [17] | [18]

CC(C)NCC(O)c1ccc(NS(C)(=O)=O)cc1 (configuration not stated)
inactive: [1] | [3] | [4] | [5] | [7] | [8] | [9] | [10] | [11] | [12] | [13] | [14] | [15] | [18]

NC(N)=NC(N)=NCCc1ccccc1
inactive: [19]

Cc1ccnc2c1NC(=O)c1cccnc1N2C1CC1
inactive: [19]

N[C@@H](Cc1ccc(O)c(O)c1)C(=O)O
inactive: [7] | [8] | [9] | [10] | [13] | [14] | [15] | [16]
active: [20] 23.9 µM

CCN1CCCC1CNC(=O)c1cc(S(N)(=O)=O)ccc1OC (configuration not stated)
inactive: [1] | [2] | [3] | [4] | [5] | [7] | [8] | [9] | [10] | [11] | [12] | [13] | [14] | [15] | [16] | [17] | [18]

COc1cc2nc(N3CCCN(C)CC3)nc(NC3CCN(Cc4ccccc4)CC3)c2cc1OC
inactive: [12] | [13] | [14] | [16]
active: [8] 2.61 µM | [10] 6.56 µM

CC1=C(C(=O)O)N2C(=O)[C@@H](NC(=O)C(N)c3ccccc3)[C@H]2SC1 (some centres not stated)
inactive: [1] | [2] | [3] | [4] | [5] | [8] | [9] | [10] | [11] | [12] | [13] | [14] | [15] | [16] | [17] | [18]

NC(=O)c1cccc(N)c1
inactive: [1] | [2] | [3] | [5] | [6] | [7] | [8] | [9] | [10] | [11] | [12] | [13] | [14] | [15] | [16] | [17] | [18]
